Results taken from PubChem BioAssay.
Inconclusive results are not listed. Activity calls are given as the source filed them. Unless noted, how the calls were made is not given here.

Experiments:
[1] = kinase inhibitors against Plasmodium liver-stage infection, cell-based, known kinase inhibitor set, luminescence, hepatoma host viability (AID 624392); conditions: Plasmodium liver stage in hepatoma cells, luciferase luminescence, concentration not given here; liver cell % of control: measured here: host liver cell viability; parasite % of control: stronger effect = lower value;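 further: infected cells incubated roughly two days before readout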
[2] = modulators of glucocorticoid suppression of NF-kB, cell-based, luciferase, IL-1B stimulus, dexamethasone (AID 624486); conditions: NF-kB luciferase reporter, IL-1B + dexamethasone, luminescence; percent of negative control (+Dex): actives lie on both sides, concentration not given here; z-score: measured here: IL-1B alone, no Dex;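 on percent of negative control (+Dex): 100% = mean signal of vehicle control wells on the plate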
[3] = kinase inhibitors altering Pseudomonas killing of worms, whole organism (AID 651566);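 further: tested at 14 µM; sign flipped so higher z means a lower ratio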; conditions: C. elegans killed by P. aeruginosa, survival ratio
[4] = activators of macrophage pro-inflammatory response, cell-based, murine, luminescence (AID 652131); conditions: murine macrophage pro-inflammatory reporter, stronger effect = higher value
[5] = target: Cellular tumor antigen p53 (Homo sapiens) (UniProt P04637); assay: kinase inhibitors altering GFP-p53 stability in HPV16-positive cells, imaging, known kinase inhibitor set, EGFP/DsRed ratio (AID 1053116); conditions: stronger effect = higher value; EGFP object count: measured here: GFP-p53 positive objects count;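 further: cells exposed to compounds for 24 h at 37 °C before reading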
Cellular tumor antigen p53 (Homo sapiens), sequence (P04637 whole entry, looked up): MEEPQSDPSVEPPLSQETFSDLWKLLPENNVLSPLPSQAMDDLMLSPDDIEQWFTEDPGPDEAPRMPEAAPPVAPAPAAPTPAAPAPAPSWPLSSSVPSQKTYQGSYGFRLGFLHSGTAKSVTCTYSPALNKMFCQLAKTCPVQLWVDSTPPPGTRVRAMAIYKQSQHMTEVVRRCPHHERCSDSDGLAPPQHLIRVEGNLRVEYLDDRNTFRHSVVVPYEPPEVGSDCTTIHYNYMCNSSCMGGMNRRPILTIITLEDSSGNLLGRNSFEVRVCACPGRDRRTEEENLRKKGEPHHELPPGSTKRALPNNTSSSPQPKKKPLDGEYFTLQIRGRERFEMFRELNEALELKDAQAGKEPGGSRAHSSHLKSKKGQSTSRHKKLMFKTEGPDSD

[6] = IRF3 reporter activation in THP-1 macrophages, cell-based, PMA-stimulated THP-1, luminescence (AID 1053176); conditions: PMA-differentiated THP-1, IRF3 reporter luminescence; stronger effect = higher value
[7] = growth inhibition of DIPG glioma cells, dose response, cell-based, SU-DIPG-XIII, MIPE4.0, CellTiter-Glo, qHTS (AID 1347061; cut-off not given, nearly all actives have AC50 up to about 37 µM;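 further: cells exposed to compound for 48 hours before readout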); conditions: SU-DIPG-XIII viability, CellTiter-Glo ATP luminescence
[8] = growth inhibition of DIPG glioma cells, dose response, cell-based, JHH-DIPG-1, MIPE4.0, CellTiter-Glo, qHTS (AID 1347062; cut-off not given, nearly all actives have AC50 up to about 27 µM;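 on AC50: cells exposed to compound for two days before readout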); conditions: JHH-DIPG-1 viability, CellTiter-Glo ATP luminescence
[9] = growth inhibition of DIPG glioma cells, dose response, cell-based, SU-DIPG-IV, MIPE4.0, CellTiter-Glo, qHTS (AID 1347063; cut-off not given, nearly all actives have AC50 up to about 30 µM;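 further: compound exposure lasted 48 hours before the viability readout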); conditions: SU-DIPG-IV viability, CellTiter-Glo ATP luminescence
[10] = SU-DIPG-VI glioma cell viability, MIPE4.0 library, CellTiter-Glo luminescence, qHTS (AID 1347066; cut-off not given, nearly all actives have AC50 up to about 30 µM;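 further: cells exposed to compound for 48 hours before readout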); conditions: CellTiter-Glo ATP luminescence
[11] = JHH-DIPG-1 glioma cell viability, MIPE5.0 library, CellTiter-Glo luminescence, qHTS (AID 1347067; cut-off not given, nearly all actives have AC50 up to about 26 µM;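 further: cells exposed to compound for 48 hours before readout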); conditions: JHH-DIPG-1 glioma viability, CellTiter-Glo ATP luminescence
[12] = modifiers of HSF1 nuclear foci, imaging, Selleck Cancer Library (AID 1347162; in the data active means plate-normalised HSF1 focus index below about 0.46); conditions: human cells, at 10 µM; SSMD: measured here: HSF1 foci SSMD mean; cell count: measured here: cell number; plate-normalised HSF1 focus index: stronger effect = lower value
[13] = survival rescue of mitochondrial mutant cells in low glucose, primary screen, MELAS cybrids, Rieske KO mouse fibroblasts, CellTiter-Glo (AID 1508586;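 active means mean z-score across replicates of 1.96 or higher in either the MELAS or the Rieske mutant cell line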;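 further: z relative to plate mean and SD of compound and empty wells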)
[14] = growth inhibition of DIPG glioma cells, dose response, cell-based, SU-DIPG-XVII, MIPE5.0, CellTiter-Glo, qHTS (AID 1347060; cut-off not given, nearly all actives have AC50 up to about 26 µM;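 further: cells exposed to compound for 48 hours before viability readout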); conditions: SU-DIPG-XVII viability, CellTiter-Glo ATP luminescence
[15] = viability loss in pontine glioma line – cell-based, SU-DIPG-XXV, MIPE5.0, CellTiter-Glo, qHTS, dose response (AID 1347065; cut-off not given, nearly all actives have AC50 up to about 26 µM;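 further: cells exposed to compound for 48 hours before ATP readout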); conditions: CellTiter-Glo ATP luminescence
[16] = SU-DIPG-XXV glioma cell viability, MIPE5.0 library, qHTS (AID 1347068; cut-off not given, nearly all actives have IC50 up to about 30 µM)
[17] = sensitizers of A549 cells to miR-34 induction, primary screen, imaging, A549 dox-inducible miR-34, nuclei and caspase counts (AID 1347080;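 active means compounds whose cell count with miR-34 switched on is under 0.7 times the count with it off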); conditions: A549 miR-34 inducible, Hoechst nuclei count, 48 h
[18] = viability rescue of complex I mutant cybrids, primary screen, cell-based, galactose medium, ATP luminescence (AID 1645843;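 active means z-score of at least 1.8 in each of two replicates, scored against plate mean and spread of sample wells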;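 further: positive z means more ATP and so rescue of galactose-driven cybrid death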); conditions: complex I mutant cybrid cells, 72 h, stronger effect = higher value
[19] = MELAS cybrid survival, CellTiter-Glo 48 h, stronger effect = higher value
[20] = Rieske KO mouse fibroblast survival, CellTiter-Glo 72 h
[21] = stronger effect = lower value, cell number ratio, induced over uninduced
[22] = measured here: relative caspase fold change +Dox/-Dox
[23] = measured here: total cells with miR-34 induction, stronger effect = lower value
[24] = measured here: total cells without miR-34 induction

CN(C)CCOc1ccc(-c2nc(-c3ccc4c(c3)CC/C4=N\O)c(-c3ccncc3)[nH]2)cc1
liver cell % of control [1]: 69.4% | parasite % of control [1]: 215% (inactive) | percent of negative control (+Dex) [2]: 118% (inactive) | z-score [2]: 0.795 | z-score [3]: -0.45 (inactive) | z-score [4]: 1.26 (inactive) | EGFP object count [5]: 9 | EGFP/DsRed ratio [5]: 0.212 (inactive) | fraction signal [6]: -0.008 (inactive) | outcome [7]: inactive | AC50 [8]: 18.7 µM (active) | AC50 [9]: 13.2 µM (active) | AC50 [10]: 11.8 µM (active) | AC50 [11]: 16.6 µM (active) | SSMD [12]: 1.6 | cell count [12]: 7550 | plate-normalised HSF1 focus index [12]: 1.1 (inactive) | z-score [13, 19]: 0.717 | z-score [13, 20]: 2.06

CCn1c(-c2nonc2N)nc2cnc(Oc3cccc(NC(=O)c4ccc(OCCN5CCOCC5)cc4)c3)cc21
liver cell % of control [1]: 80.1% | parasite % of control [1]: 42.7% (inactive) | percent of negative control (+Dex) [2]: 50.5% (inactive) | z-score [2]: -3.25 | z-score [3]: 0.625 (inactive) | z-score [4]: 1.15 (inactive) | EGFP object count [5]: 3 | EGFP/DsRed ratio [5]: 0.0358 (inactive) | fraction signal [6]: 0.007 (inactive) | outcome [10]: inactive | SSMD [12]: 0.629 | cell count [12]: 7080 | plate-normalised HSF1 focus index [12]: 1.04 (inactive) | z-score [13, 19]: -0.727 (inactive) | z-score [13, 20]: 0.152

CCOc1ccc2c(-c3ccnc(Nc4cc(OC)cc(C(F)(F)F)c4)n3)cnn2n1
liver cell % of control [1]: 65.9% | parasite % of control [1]: 254% (inactive) | percent of negative control (+Dex) [2]: 86.5% (inactive) | z-score [2]: 1.62 | z-score [3]: -0.445 (inactive) | z-score [4]: 0.258 (inactive) | EGFP object count [5]: 6 | EGFP/DsRed ratio [5]: 0.102 (inactive) | fraction signal [6]: -0.001 (inactive) | z-score [13, 19]: 0.655 (inactive) | z-score [13, 20]: -0.17

COc1cc2ncnc(Nc3ccc4c(cnn4Cc4ccccc4)c3)c2cc1OC
liver cell % of control [1]: 114% | parasite % of control [1]: 129% (inactive) | percent of negative control (+Dex) [2]: 71.5% (inactive) | z-score [2]: -2.37 | z-score [3]: -0.95 (inactive) | z-score [4]: 3.16 (inactive) | EGFP object count [5]: 4 | EGFP/DsRed ratio [5]: 0.17 (inactive) | fraction signal [6]: 0.032 (inactive) | z-score [13, 19]: 0.162 (inactive) | z-score [13, 20]: -0.293

CCn1c(-c2nonc2N)nc2c(C#CC(C)(C)O)ncc(OC[C@@H]3CCCN3)c21
liver cell % of control [1]: 81.5% | parasite % of control [1]: 41.7% (inactive) | percent of negative control (+Dex) [2]: 104% (inactive) | z-score [2]: -0.32 | z-score [3]: -0.14 (inactive) | z-score [4]: 5.3 (inactive) | EGFP object count [5]: 11.5 | EGFP/DsRed ratio [5]: 0.291 (inactive) | fraction signal [6]: 0.0025 (inactive) | z-score [13, 19]: -0.59 (inactive) | z-score [13, 20]: -0.205

Cn1cc(/C=C2\C(=O)Nc3cccnc32)c2ccccc21
liver cell % of control [1]: 210% | parasite % of control [1]: 18.2% (inactive) | percent of negative control (+Dex) [2]: 92.5% (inactive) | z-score [2]: 0.27 | z-score [3]: 0.915 (inactive) | z-score [4]: 5.16 (inactive) | EGFP object count [5]: 4 | EGFP/DsRed ratio [5]: 0.0768 (inactive) | fraction signal [6]: -0.0095 (inactive) | AC50 [14]: 8.33 µM (active) | outcome [8]: inactive | outcome [9]: inactive | AC50 [15]: 9.34 µM (active) | outcome [10]: inactive | outcome [16]: inactive | z-score [13, 19]: 0.351 (inactive) | z-score [13, 20]: -0.515

CN(C)c1cc2c(Nc3ccc4nc(Cc5ccccc5)[nH]c4c3)ncnc2cn1
liver cell % of control [1]: 154% | parasite % of control [1]: 105% (inactive) | percent of negative control (+Dex) [2]: 77% (inactive) | z-score [2]: -0.53 | z-score [3]: 0.16 (inactive) | z-score [4]: 0.922 (inactive) | EGFP object count [5]: 3 | EGFP/DsRed ratio [5]: 0.0121 (inactive) | fraction signal [6]: -0.006 (inactive) | z-score [13, 19]: 0.173 (inactive) | z-score [13, 20]: -0.0343

COc1cc2ncn(-c3cc(OCc4cccs4)c(C(N)=O)s3)c2cc1OC
liver cell % of control [1]: 107% | parasite % of control [1]: 69% (inactive) | percent of negative control (+Dex) [2]: 111% (inactive) | z-score [2]: 0.28 | z-score [3]: -0.19 (inactive) | z-score [4]: -0.264 (inactive) | EGFP object count [5]: 3.5 | EGFP/DsRed ratio [5]: 0.163 (inactive) | fraction signal [6]: -0.0075 (inactive) | z-score [13, 19]: -0.262 (inactive) | z-score [13, 20]: -0.175

CN(C)c1cc2c(Nc3ccc4c(cnn4Cc4ccccc4)c3)ncnc2cn1
liver cell % of control [1]: 130% | parasite % of control [1]: 78.7% (inactive) | percent of negative control (+Dex) [2]: 68% (inactive) | z-score [2]: -1.64 | z-score [3]: 0.66 (inactive) | z-score [4]: -0.608 (inactive) | EGFP object count [5]: 3.5 | EGFP/DsRed ratio [5]: 0.0403 (inactive) | fraction signal [6]: -0.004 (inactive) | fold change [17, 21]: 1.64 (inactive) | fold change [17, 22]: 0.646 | cell count [17, 23]: 3320 | cell count [17, 24]: 2020 | z-score [13, 19]: -0.0495 (inactive) | z-score [13, 20]: -0.233 | z-score [18]: -0.71 (inactive)

CC1(C)CC(n2cnc(-c3ccc(F)cc3)c2-c2ccnc(N)n2)CC(C)(C)N1
liver cell % of control [1]: 79.9% | parasite % of control [1]: 131% (inactive) | percent of negative control (+Dex) [2]: 110% (inactive) | z-score [2]: 1.77 | z-score [3]: 0.485 (inactive) | z-score [4]: 1.82 (inactive) | EGFP object count [5]: 4 | EGFP/DsRed ratio [5]: 0.0677 (inactive) | fraction signal [6]: 0.0175 (inactive) | z-score [13, 19]: -0.417 (inactive) | z-score [13, 20]: 0.00971

Cn1cc(C2=C(c3cn(CCCN)c4ccccc34)C(=O)NC2=O)c2ccccc21
liver cell % of control [1]: 148% | parasite % of control [1]: 23.2% (inactive) | percent of negative control (+Dex) [2]: 104% (inactive) | z-score [2]: -0.65 | EGFP object count [5]: 39 | EGFP/DsRed ratio [5]: 0.871 (inactive) | fraction signal [6]: -0.0135 (inactive) | fold change [17, 21]: 1.52 (inactive) | fold change [17, 22]: 0.871 | cell count [17, 23]: 5190 | cell count [17, 24]: 3420

COc1ccc2ncnc(Nc3ccc(OCc4ccccc4)cc3)c2c1
liver cell % of control [1]: 120% | parasite % of control [1]: 92.8% (inactive) | percent of negative control (+Dex) [2]: 88% (inactive) | z-score [2]: -0.885 | z-score [3]: 0.35 (inactive) | z-score [4]: 1.39 (inactive) | EGFP object count [5]: 4 | EGFP/DsRed ratio [5]: 0.134 (inactive) | fraction signal [6]: -0.023 (inactive) | z-score [13, 19]: -0.876 (inactive) | z-score [13, 20]: -0.262

CS(=O)(=O)CCNCc1ccc(-c2ccc3ncnc(Nc4ccc(OCc5ccccc5)c(C(F)(F)F)c4)c3c2)o1
liver cell % of control [1]: 107% | parasite % of control [1]: 128% (inactive) | percent of negative control (+Dex) [2]: 91.5% (inactive) | z-score [2]: -0.11 | z-score [3]: -1.4 (inactive) | z-score [4]: 0.401 (inactive) | EGFP object count [5]: 6 | EGFP/DsRed ratio [5]: 0.123 (inactive) | fraction signal [6]: -0.0055 (inactive) | z-score [13, 19]: 0.000746 (inactive) | z-score [13, 20]: -0.326
